In PubChem BioAssay (Tox21):
Where “and” joins values, the source holds several entries; their conditions need not be identical. Equal entries are not always repeated. Inconclusive results are not listed. Some compounds were tested as several samples or in several runs, with calls that do not always agree. Calls of active or inactive are those of the source. Unless noted, the call rests on the fitted dose curve; in most records, active means well fitted curve in the direction sought with a large enough effect in the repeat runs; inconclusive means weak or mixed curves; inactive means no such curve, though single readings can be large; an effect the other way counts as inactive or inconclusive.

What was measured:
[1] = qHTS assay for small molecules that induce genotoxicity in human embryonic kidney cells expressing luciferase-tagged ATAD5 (AID 651632); further: nearly all actives have a fitted effect of over 15% in size
Method in brief: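 Concentration-response screen for ATAD5 upregulation in HEK293T luciferase reporter cells; 16 hr treatment at 37C, then luminescence after 30 min with Amplite at room temperature.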

[2] = qHTS assay for small molecule agonists of the p53 signaling pathway - cell viability (AID 651633; calls by dose curve; further: nearly all actives have a fitted effect of over 30% in size; further: potency means the concentration at half of the fitted maximal effect)
Method in brief: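 p53RE-bla cells were treated with compound for 16 hours at 37 C. Cytotoxicity was then measured as CellTiter-Glo luminescence after 30 min at room temperature.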

[3] = qHTS assay for small molecule disruptors of the mitochondrial membrane potential - cell viability (AID 720634; calls by dose curve; further: nearly all actives have a fitted effect of over 20% in size; further: potency means the concentration at half of the fitted maximal effect)
Method in brief: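 In this qHTS format, HepG2 cells plated overnight were pinned with compound, incubated 1 hr, and assayed for ATP luminescence with CellTiter-Glo after m-MPI dye addition.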

[4] = qHTS assay to test for compound auto fluorescence at 590 nm (red) in HepG2 cells (AID 720674)
Method in brief: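 Seeding: 2,000 HepG2 cells/well, MEM/10% FBS, overnight 37 C. Dosing: compound vs DMSO. Incubation: 1 hr, 37 C, 5% CO2. Read: fluorescence 540 ex/590 em, Rose Bengal sodium as red reference.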

[5] = qHTS assay to test for compound auto fluorescence at 535 nm (green) in HepG2 cells (AID 720675); further: potency means the concentration at half of the fitted maximal effect
[6] = qHTS assay to test for compound auto fluorescence at 460 nm (blue) in HEK293 cells (AID 720678)
Method in brief: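 Intrinsic compound fluorescence is recorded in live HEK293 cultures after overnight incubation at 37C, 5% CO2, using excitation 405 nm and emission 460 nm. Values are referenced to triamterene.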

[7] = qHTS assay to test for compound auto fluorescence at 590 nm (red) in HEK293 cells (AID 720679)
Method in brief: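 Red autofluorescence, HEK293 cells: 2,000 cells/well; attach 4-5 hr 37C; add 23 nL cpd or DMSO; incubate o/n 37C 5% CO2; read Ex540/Em590; Rose Bengal sodium reference.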

[8] = qHTS assay to test for compound auto fluorescence at 535 nm (green) in HEK293 cells (AID 720680)
[9] = qHTS assay to test for compound auto fluorescence at 460 nm (blue) in HEK293 cell free culture (AID 720681)
Method in brief: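 Compounds were added to cell-free DMEM with 10% FBS and fluorescence read directly. The blue channel used 405 nm excitation and 460 nm emission, with triamterene as the reference fluorophore.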

[10] = qHTS assay to test for compound auto fluorescence at 535 nm (green) in HEK293 cell free culture (AID 720682)
Method in brief: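 Green-channel intensity (Ex/Em 485/535 nm) was recorded from compound-treated wells containing only DMEM with 10% FBS. Fluorescein provided the equivalency standard.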

[11] = qHTS assay to test for compound auto fluorescence at 590 nm (red) in HEK293 cell free culture (AID 720683)
Method in brief: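 Cell-free wells of DMEM with 10% FBS received compound, and intrinsic fluorescence was read at excitation/emission 540/590 nm. Values expressed as equivalence to Rose Bengal sodium.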

[12] = qHTS assay to test for compound auto fluorescence at 590 nm (red) in HepG2 cell free culture (AID 720684)
Method in brief: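 Rose Bengal sodium served as the reference for red signal. Test compounds were dispensed into serum-containing MEM (10% FBS) without cells, and plates were read at 540/590 nm.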

[13] = qHTS assay to test for compound auto fluorescence at 460 nm (blue) in HepG2 cell free culture (AID 720685)
Method in brief: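 Cell-free plates of MEM plus 10% FBS received 23 nL compound or DMSO vehicle; blue-channel (405/460 nm) intensity scored against triamterene as reference fluorophore.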

[14] = qHTS assay to test for compound auto fluorescence at 535 nm (green) in HepG2 cell free culture (AID 720686); further: potency means the concentration at half of the fitted maximal effect
[15] = qHTS assay to test for compound auto fluorescence at 460 nm (blue) in HepG2 cells (AID 720687)
Method in brief: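 HepG2 cells in MEM with 10% FBS, attached overnight at 37 C, were exposed to compound or DMSO for 1 hr at 37 C, 5% CO2. Blue fluorescence was read at 405/460 nm, with triamterene as reference fluorophore.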

[16] = qHTS assay for small molecules that induce genotoxicity in human embryonic kidney cells expressing luciferase-tagged ATAD5 - cell viability (AID 651634; calls by dose curve; further: nearly all actives have a fitted effect of over 25% in size; further: potency means the concentration at half of the fitted maximal effect)
Method in brief: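 15.5 hr compound or vehicle exposure of HEK293T cells expressing luciferase-tagged ATAD5 at 37C; live-cell protease activity is read by fluorescence after 30 min of CellTiter-Fluor.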

[17] = molecular target: Glucocorticoid receptor (Homo sapiens) (UniProt P04150); assay: qHTS assay to identify small molecule agonists of the glucocorticoid receptor (GR) signaling pathway (AID 720691; active means well fitted activation curve with a large enough effect in the signal ratio in the repeat runs, not every such curve was filed as active; the % refers to the signal ratio); details: GR-bla HeLa, beta-lactamase reporter ratio, 18 h; activation: at 62.4 µM (top of the series)
Method in brief: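 Measures GR pathway activation through a GRE-beta-lactamase reporter stably integrated in HeLa cells, with 18 h compound treatment at 37 C and fluorescence detection using a FRET substrate.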

[18] = molecular target: Glucocorticoid receptor (Homo sapiens) (UniProt P04150); assay: qHTS assay to identify small molecule antagonists of the glucocorticoid receptor (GR) signaling pathway (AID 720692; active means well fitted inhibition curve with a large enough effect in the signal ratio in the repeat runs, not every such curve was filed as active; the % refers to the signal ratio; further: potency means the concentration at half of the fitted maximal effect)
Method in brief: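 Tox21 10K library screened in concentration-response for blockade of dexamethasone (5 nM final)-induced GRE-bla reporter activity in HeLa cells; 18 h treatment, fluorescence read.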

[19] = qHTS assay for small molecule disruptors of the mitochondrial membrane potential (AID 720635); further: potency means the concentration at half of the fitted maximal effect
Method in brief: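 HepG2 cells exposed to compound 1 hr at 37C, then Mito-MPS dye 30 min. Ratio read of aggregate (540/590 nm) versus monomer (490/535 nm) fluorescence.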

Measured: Potency
On the % scale 0 is the no-effect control and ±100 the full control effect; tags describe the fitted curve by direction and shape or compound fluorescence and quenching.

Sequence of Glucocorticoid receptor (Homo sapiens) (P04150 whole entry, looked up): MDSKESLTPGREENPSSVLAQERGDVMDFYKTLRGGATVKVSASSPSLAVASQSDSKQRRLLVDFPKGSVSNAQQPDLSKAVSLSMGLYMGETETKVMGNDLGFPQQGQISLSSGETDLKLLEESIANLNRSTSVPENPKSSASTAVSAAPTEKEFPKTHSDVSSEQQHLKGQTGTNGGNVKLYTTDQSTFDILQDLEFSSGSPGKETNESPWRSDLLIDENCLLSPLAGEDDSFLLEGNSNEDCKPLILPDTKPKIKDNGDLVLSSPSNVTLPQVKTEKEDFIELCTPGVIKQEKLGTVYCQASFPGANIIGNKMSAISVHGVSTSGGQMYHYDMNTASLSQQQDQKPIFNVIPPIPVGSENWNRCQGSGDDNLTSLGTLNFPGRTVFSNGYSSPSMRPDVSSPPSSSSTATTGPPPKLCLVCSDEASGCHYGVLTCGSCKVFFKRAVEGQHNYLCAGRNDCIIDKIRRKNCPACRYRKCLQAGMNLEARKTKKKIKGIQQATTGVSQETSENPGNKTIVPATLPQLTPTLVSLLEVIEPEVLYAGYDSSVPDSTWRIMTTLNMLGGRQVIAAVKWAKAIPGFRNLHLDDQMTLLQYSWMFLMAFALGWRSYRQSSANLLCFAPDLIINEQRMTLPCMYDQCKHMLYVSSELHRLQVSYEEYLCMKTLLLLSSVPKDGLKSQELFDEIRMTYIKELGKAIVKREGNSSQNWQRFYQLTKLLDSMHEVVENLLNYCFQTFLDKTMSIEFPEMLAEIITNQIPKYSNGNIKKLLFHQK

Cc1c(C)c2c(c(C)c1OC(=O)CCC(=O)O)CC[C@@](C)(CCC[C@H](C)CCC[C@H](C)CCCC(C)C)O2
not listed: [16] | [17] | [18] | [19]
inactive: all other assays above

O=C(Oc1ccccc1)c1ccccc1C(=O)Oc1ccccc1
not listed: [3] | [7] | [19]
inactive: all other assays above

O=C(c1ccc(O)cc1O)c1ccc(O)cc1O
active: [19] 12.2 µM and 7.7 µM | [18] 24.6 µM
not listed: [2]
inactive: all other assays above

O=C(Nc1cccc([N+](=O)[O-])c1)c1cc2ccccc2cc1O
active: [2] 3.86 µM | [19] 0.154 µM
not listed: [3] | [14] | [16] | [17] | [18]
inactive: all other assays above

CN(C/C=C/C#CC(C)(C)C)Cc1cccc2ccccc12
not listed: [2]
inactive: all other assays above

CCCCCCCCS(=O)C(C)Cc1ccc2c(c1)OCO2 (stereo not given)
not listed: [2] | [7] | [18]
inactive: all other assays above

Fc1ccc(C(c2ccc(F)cc2)N2CCN(C/C=C/c3ccccc3)CC2)cc1
active: [2] 3.76 µM
not listed: [16] | [18] | [19]
inactive: all other assays above

CCCCCCCCCCCCc1ccc(O)cc1
active: [2] 24.3 µM | [19] 2.73 µM
not listed: [3] | [16] | [17] | [18]
inactive: all other assays above

NNc1nc(-c2ccc([N+](=O)[O-])cc2)cs1
active: [16] 24.3 µM | [3] 17.2 µM | [19] 1.37 µM
not listed: [2] | [14] | [17] | [18]
inactive: all other assays above

CCCC(=O)OC[C@@H](OC(=O)CCC)[C@@H](OC(=O)CCC)[C@H](Cn1c2nc(=O)[nH]c(=O)c-2nc2cc(C)c(C)cc21)OC(=O)CCC
active: [19] 6.99 µM | [5] 8.91 µM | [14] 8.91 µM [fluorescent]
not listed: [2] | [8] | [10] | [17] | [18]
inactive: all other assays above

Clc1ccccc1C(c1ccccc1)(c1ccccc1)n1ccnc1
active: [2] 19.3 µM | [19] 10.1 µM and 9.69 µM | [18] 7.23 µM
inactive and 54.5 µM (active): [3]
not listed: [15] | [16] | [17]
inactive: all other assays above

OCCN1CCN(CC/C=C2/c3ccccc3Sc3ccc(C(F)(F)F)cc32)CC1
active: [2] 29.8 µM
not listed: [3] | [16] | [17] | [18] | [19]
inactive: all other assays above

NC(=NCCCCCCN=C(N)/N=C(\N)Nc1ccc(Cl)cc1)/N=C(\N)Nc1ccc(Cl)cc1
active: [2] 38.2 µM [middle of 4 runs]
not listed: [7] | [14] | [16] | [17] | [18] | [19]
inactive: all other assays above

CNCc1cc(F)ccc1Oc1ccc(Cl)c(Cl)c1
not listed: [2] | [14] | [18] | [19]
inactive: all other assays above
